From publication PMC5540273 (PLoS ONE, 2017)

test system: EPHA6; conditions: concentration: 1 μM, replicates: in singlicate; n = 1
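Further: KINOMEscan kinase panel screen.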

SMILES	%Inh
Cc1cccc(-c2nc(Nc3cccc(C(N)=O)c3)c3ccccc3n2)n1 [GW876019]	0%
CC(C)(C)c1ccc(C(=O)Nc2cn3cc(-c4cccnc4)ccc3n2)cc1	29%
Clc1cc(Cl)cc(Nc2ccnc(Nc3cc(Cl)cc(Cl)c3)n2)c1 [GSK175726]	13%
COc1ccc(CNC(=O)NC2CCN(c3ccnc(Nc4cc(OC)c(OC)c(OC)c4)n3)C2)cc1 (stereo not drawn) [GSK1379748]	0%
Fc1cccc(COc2nnc(-c3ccc4c(c3)CCO4)o2)c1	11%
CN1C(=O)C(Nc2ccc(Cl)c(C(=O)O)c2)=C(c2ccc(Cl)cc2)C1=O [SB-404290]	2%
Cn1cncc1-c1ccc2ncnc(Nc3ccc(OCc4ccccc4)cc3)c2c1 [GW320571]	19%
Nc1ncnc2[nH]c(-c3ccccc3)nc12 [AH5015]	8%
Cc1nnc(-c2ccc3occ(-c4ccc(S(C)=O)cc4)c3c2)[nH]1 (stereo not drawn)	34%
Fc1cc(Cl)ccc1Nc1ccnc2cc(I)ccc12 [GW551191]	34%
CC(C)(C)c1ccc(C(=O)Nc2cn3cc(Cl)ccc3n2)cc1	0%
C[C@@H]1CCCCN1c1cc(-c2ccc3c(N)n[nH]c3c2)nc(N)n1 [GSK2258759]	1%
Cc1cccc(-c2nc(Nc3ccc4[nH]ncc4c3)c3ccccc3n2)n1 [GW857175]	0%
Cc1cccc(-c2cc(Nc3ccncc3)c3ccccc3n2)n1 [GSK223675]	0%
COc1cc2nccc(Nc3ccc(NC(=O)c4ccc(C)cc4)c(O)c3)c2cc1OC.Cl [GW440132]	3%
COc1cc(Nc2nccc(N3CCC(NC(=O)Nc4cc(C)ccc4C)C3)n2)cc(OC)c1OC (stereo not drawn) [GSK1379762]	18%
COC(=O)c1c(-c2ccccc2)c2cc(OC)ccc2c(=O)n1Cc1ccccc1	43%

SMILES	%Inh
Cc1c(Cn2ccn3c(=O)cc(N4CCOCC4)nc23)cccc1C(F)(F)F [GSK2289044]	0%
Cl.Oc1ccc(-c2nc(-c3ccccc3)[nH]c2-c2ccncc2)cc1 [SB-428218]	35%
CC1=C(C(=O)Nc2cc3cn[nH]c3cc2F)C(c2ccc(C(F)(F)F)cc2)CC(=O)N1 (stereo not drawn) [GSK429286]	12%
CCCc1ccc(S(=O)(=O)NC2CCN(c3ccnc(Nc4ccc(F)cc4)n3)C2)cc1 (stereo not drawn) [GSK1379715]	6%
Cc1ccc(NC(=O)Nc2cccc(Cl)c2)cc1-c1ccc(C(=O)Nc2ccncc2)cc1 [GSK1398468]	11%
O=S(=O)(c1ccc(-c2ccnc3[nH]ccc23)cc1)N1CCCC1 [GSK846226]	0%
Cn1ccc2ncnc(Oc3ccc(NC(=O)Nc4ccccc4)cc3)c21	18%
CCn1c(-c2ccccn2)nc2cnccc21 [SB-736398]	7%
CC(=O)Nc1nc2cnc(Nc3cc(NC(=O)c4cccc(CCC#N)c4)ccc3C)nc2s1	27%
Cc1cccc(-c2nc(C)cc(Nc3ccncc3)n2)n1 [GSK257997]	2%
CS(=O)(=O)c1ccc(-c2c(-c3ncn[nH]3)sc(N3CCOCC3)c2C#N)cc1	32%
O=C(O)COc1ncnc2cc(-c3ccc4[nH]ncc4c3)sc12	4%
Cc1c(O)cccc1Nc1ccnc2ccc(C(F)(F)F)cc12.Cl [GW466413]	14%
O=C(Nc1ccc2c(c1)OCO2)NC1CCN(c2ccnc(Nc3ccc(F)cc3)n2)C1 (stereo not drawn) [GSK1379724]	8%
Cl.c1ccc(-c2n[nH]cc2-c2ccnc(-c3ccc(CN4CCOCC4)cc3)c2)nc1 [GW776245]	5%
Cc1ccc(NC(=O)Nc2cc(C(C)(C)C)nn2-c2ccccc2)cc1 [GSK1014915]	28%

test system: EPHA7; conditions: concentration: 1 μM, replicates: in singlicate; n = 1

SMILES	%Inh
Cc1cccc(-c2nc(Nc3cccc(C(N)=O)c3)c3ccccc3n2)n1 [GW876019]	3%
CC(C)(C)c1ccc(C(=O)Nc2cn3cc(-c4cccnc4)ccc3n2)cc1	4%
Clc1cc(Cl)cc(Nc2ccnc(Nc3cc(Cl)cc(Cl)c3)n2)c1 [GSK175726]	8%
COc1ccc(CNC(=O)NC2CCN(c3ccnc(Nc4cc(OC)c(OC)c(OC)c4)n3)C2)cc1 (stereo not drawn) [GSK1379748]	0%
Fc1cccc(COc2nnc(-c3ccc4c(c3)CCO4)o2)c1	14%
CN1C(=O)C(Nc2ccc(Cl)c(C(=O)O)c2)=C(c2ccc(Cl)cc2)C1=O [SB-404290]	2%
Cn1cncc1-c1ccc2ncnc(Nc3ccc(OCc4ccccc4)cc3)c2c1 [GW320571]	1%
Nc1ncnc2[nH]c(-c3ccccc3)nc12 [AH5015]	29%
Cc1nnc(-c2ccc3occ(-c4ccc(S(C)=O)cc4)c3c2)[nH]1 (stereo not drawn)	7%
Fc1cc(Cl)ccc1Nc1ccnc2cc(I)ccc12 [GW551191]	6%
CC(C)(C)c1ccc(C(=O)Nc2cn3cc(Cl)ccc3n2)cc1	0%
C[C@@H]1CCCCN1c1cc(-c2ccc3c(N)n[nH]c3c2)nc(N)n1 [GSK2258759]	0%
Cc1cccc(-c2nc(Nc3ccc4[nH]ncc4c3)c3ccccc3n2)n1 [GW857175]	0%
Cc1cccc(-c2cc(Nc3ccncc3)c3ccccc3n2)n1 [GSK223675]	0%
COc1cc2nccc(Nc3ccc(NC(=O)c4ccc(C)cc4)c(O)c3)c2cc1OC.Cl [GW440132]	2%
COc1cc(Nc2nccc(N3CCC(NC(=O)Nc4cc(C)ccc4C)C3)n2)cc(OC)c1OC (stereo not drawn) [GSK1379762]	25%
COC(=O)c1c(-c2ccccc2)c2cc(OC)ccc2c(=O)n1Cc1ccccc1	0%

SMILES	%Inh
Cc1c(Cn2ccn3c(=O)cc(N4CCOCC4)nc23)cccc1C(F)(F)F [GSK2289044]	0%
Cl.Oc1ccc(-c2nc(-c3ccccc3)[nH]c2-c2ccncc2)cc1 [SB-428218]	0%
CC1=C(C(=O)Nc2cc3cn[nH]c3cc2F)C(c2ccc(C(F)(F)F)cc2)CC(=O)N1 (stereo not drawn) [GSK429286]	11%
CCCc1ccc(S(=O)(=O)NC2CCN(c3ccnc(Nc4ccc(F)cc4)n3)C2)cc1 (stereo not drawn) [GSK1379715]	2%
Cc1ccc(NC(=O)Nc2cccc(Cl)c2)cc1-c1ccc(C(=O)Nc2ccncc2)cc1 [GSK1398468]	3%
O=S(=O)(c1ccc(-c2ccnc3[nH]ccc23)cc1)N1CCCC1 [GSK846226]	3%
Cn1ccc2ncnc(Oc3ccc(NC(=O)Nc4ccccc4)cc3)c21	0%
CCn1c(-c2ccccn2)nc2cnccc21 [SB-736398]	0%
CC(=O)Nc1nc2cnc(Nc3cc(NC(=O)c4cccc(CCC#N)c4)ccc3C)nc2s1	10%
Cc1cccc(-c2nc(C)cc(Nc3ccncc3)n2)n1 [GSK257997]	7%
CS(=O)(=O)c1ccc(-c2c(-c3ncn[nH]3)sc(N3CCOCC3)c2C#N)cc1	0%
O=C(O)COc1ncnc2cc(-c3ccc4[nH]ncc4c3)sc12	0%
Cc1c(O)cccc1Nc1ccnc2ccc(C(F)(F)F)cc12.Cl [GW466413]	0%
O=C(Nc1ccc2c(c1)OCO2)NC1CCN(c2ccnc(Nc3ccc(F)cc3)n2)C1 (stereo not drawn) [GSK1379724]	0%
Cl.c1ccc(-c2n[nH]cc2-c2ccnc(-c3ccc(CN4CCOCC4)cc3)c2)nc1 [GW776245]	15%
Cc1ccc(NC(=O)Nc2cc(C(C)(C)C)nn2-c2ccccc2)cc1 [GSK1014915]	9%
